# Experimental data taken from the supplement of paper PMC3334620.
# In all, about 33,000 sequences were measured (“E-score (-0.5 to 0.5)”: median about -0.021, highest 2% from about 0.32 on). This is one part of a sample in which the highest values are shown more often than they occur.
# Target: T1, Zap1 (UniProt P47043)
# T1 sequence: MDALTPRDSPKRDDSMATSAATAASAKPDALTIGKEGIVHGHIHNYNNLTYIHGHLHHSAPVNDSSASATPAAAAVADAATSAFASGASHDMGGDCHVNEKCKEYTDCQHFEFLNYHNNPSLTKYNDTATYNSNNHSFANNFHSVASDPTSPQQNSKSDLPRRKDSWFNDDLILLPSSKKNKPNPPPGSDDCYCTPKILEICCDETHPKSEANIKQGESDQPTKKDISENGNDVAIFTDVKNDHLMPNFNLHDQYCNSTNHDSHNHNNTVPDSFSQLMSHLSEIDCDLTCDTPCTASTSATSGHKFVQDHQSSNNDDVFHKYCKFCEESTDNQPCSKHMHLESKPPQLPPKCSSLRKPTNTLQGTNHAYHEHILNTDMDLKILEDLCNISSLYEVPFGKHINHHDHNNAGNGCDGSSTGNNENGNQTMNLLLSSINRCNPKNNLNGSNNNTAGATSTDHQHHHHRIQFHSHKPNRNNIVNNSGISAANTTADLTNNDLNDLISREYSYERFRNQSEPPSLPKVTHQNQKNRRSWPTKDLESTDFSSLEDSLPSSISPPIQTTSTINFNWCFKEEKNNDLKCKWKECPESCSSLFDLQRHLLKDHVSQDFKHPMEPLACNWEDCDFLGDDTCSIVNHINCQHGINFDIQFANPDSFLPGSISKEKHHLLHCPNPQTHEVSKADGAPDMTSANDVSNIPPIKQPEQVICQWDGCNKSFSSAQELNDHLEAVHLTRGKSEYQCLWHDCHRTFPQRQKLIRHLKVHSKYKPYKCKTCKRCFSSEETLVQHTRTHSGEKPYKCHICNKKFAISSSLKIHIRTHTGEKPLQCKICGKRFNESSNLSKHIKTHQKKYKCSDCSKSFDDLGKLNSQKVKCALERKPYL
# Experiment: PBM E-score (8-mer binding enrichment) (E-score (-0.5 to 0.5)); higher = stronger / more preferred TF binding
# Settings: protein concentration: 200 nM; construct: GST-full length
# Procedure, shortened: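 Using PURExpress in vitro transcription/translation, GST-tagged yeast transcription factors were made in full-length or DNA-binding-domain form. These were applied at about 100-200 nM to double-stranded universal all-10-mer Agilent arrays, and bound protein was detected with fluorescent anti-GST. Scans were normalised with masliner before the Universal PBM Analysis Suite assigned E-scores to ungapped eight-base words pooled with their reverse complements.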
row,Sequence,PBM E-score
1,ACCCCGGG,0.34
2,CGGTCATA,0.201
3,AATGACCT,0.393
4,AAGGGTCA,0.439
5,GCAAGATA,0.0727
6,CAGATGAA,-0.103
7,GTAGGTTA,0.39
8,AGGTTACG,0.459
9,AACCCCAA,0.377
10,GGTGGTCA,0.341
11,CTATAACA,-0.0126
12,ACTCGCAA,0.0584
13,ACGATCGT,0.0702
14,CACCAAAA,0.235
15,CCGCCCCC,-0.343
16,CCCCCGGG,0.167
17,CAATAACG,0.138
18,CTAATGGC,0.134
19,ACCATAAG,0.0852
20,AGCCACAG,-0.199
21,GGAGGGAA,-0.213
22,GCGCACAC,-0.234
23,TAACTAGA,0.227
24,ACCATAAA,0.384

row,Sequence,PBM E-score
1,GGAACCGA,-0.0122
2,CGAGCTAA,-0.031
3,CGGTACCG,0.38
4,CAGTAACA,-0.0862
5,CCGTCCCA,-0.0821
6,CCGGCGCC,-0.114
7,AAGCATAA,0.0593
8,CTTCAAAA,0.0592
9,AGGGTAAG,0.373
10,CGCTTTGA,0.0708
11,CGGGTTTA,0.205
12,ACCTTTCA,0.257
13,AACCTCGG,0.302
14,GCGGTTCC,0.217
15,GACTCTCC,-0.236
16,AATAACGT,0.0381
17,GGCATAGA,-0.0663
18,CAATGTTC,-0.213
19,AGTAACTC,-0.0584
20,ACTAAAGA,0.00061
21,ACGGTAAT,0.139
22,GAATGACA,-0.0394
23,ACAAGGGG,-0.128
24,CCGGTGTC,0.0219

row,Sequence,PBM E-score
1,ATAACTCC,0.128
2,TATCGATA,0.285
3,ACCCTCAC,0.251
4,GATACCCA,0.184
5,TATAACAA,0.291
6,GGGTACAA,0.345
7,ACCTCTCA,0.344
8,AACCTATA,0.374
9,CATGGTTC,0.132
10,AACCCCCA,-0.0716
11,CTTGCTAC,0.0655
12,AACCACAT,0.234
13,AGCGAATC,-0.083
14,CACCCCTA,0.0983
15,ACGGTTCT,0.0709
16,ACGATGGG,-0.169
17,CCTAACCC,0.264
18,ACATGCCG,-0.241
19,AAATACCG,0.162
20,ATTTAACG,0.023
21,ATGGTTGG,-0.0414
22,ACCACAAA,0.35
23,ACCCAGCC,-0.139
24,GTCGCGAA,-0.0334

row,Sequence,PBM E-score
1,GTGGATGA,0.014
2,AAAGGTGG,0.158
3,GTCAGAAC,0.0394
4,AGAAACTC,-0.0693
5,ACGTTAAA,0.101
6,AGGCTAGA,-0.15
7,GCAGGTCA,0.194
8,CGCTACCC,0.302
9,CCCCTGAC,0.113
10,GAGTTTAA,0.121
11,AACGTTGC,-0.161
12,TCGCGAGA,0.117
13,GGTCACAA,0.393
14,GCCCCTTA,-0.0926
15,GCCCTAGC,-0.148
16,CCCCTACA,-0.0402
17,ACCCCCTC,-0.0959
18,CATTCTAG,-0.0521
19,GTAACCAA,0.417
20,GTCGAGCA,-0.236
21,CCGGGGTC,0.348
22,GAAGGTCA,0.232
23,CAGCAGCA,-0.198
24,GAGCAACC,0.0661
